Drawing on the OligoGym collection, this text covers sensor-assay potency score (higher = more potent) for nine sequences.
Note: reference of the scale not given here.

In the assay the target is ARL4D. Briefly: pooled miR-30 sensor sort-seq; sequence = guide strand. Conditions: shRNA.
In turn, TATAAGAGCGCCACAGTGGTCG displayed a sensor-assay potency score (higher = more potent) of -0.158. In turn, ACAAACACTAGACCGTCTGTCC yielded a sensor-assay potency score (higher = more potent) of -0.415. Under TCCACCACAAACACTAGACCGT stands -0.55; under AAACTCCTTGAACTTGAGGCGG, -0.934. Turning to TTCTCGGTGTTGAAGCCTTTGG, the sensor-assay potency score (higher = more potent) was -1.06. The result for TTCGGTGCAACTCCACCTTGGC reads 0.0163; that for TGATTCGGTGCAACTCCACCTT, 0.0703. On to AGACCGTCCACAGCGCTGCAGC, for which the sensor-assay potency score (higher = more potent) was -1.79. In turn, ATTCGGTGCAACTCCACCTTGG came in with a sensor-assay potency score (higher = more potent) of -0.512.
